Data as given in ChEMBL document CHEMBL4513216, “Probing the Open Global Health Chemical Diversity Library for Multistage-Active Starting Points for Next-Generation Antimalarials” (ACS Infect Dis, 2020).
In all, about 68,000 compounds went through this assay and about 2,700 (4%) showed an effect of 50% or more. Shown is part of a subset that was picked to be rich in strong results.

test system: Plasmodium berghei; assay: Screen against P. berghei liver stage (PbLuc), transformed with Luciferase, at 2uM; format: functional, HepG2; details: tested at 2 uM

Q: With `CC(=O)NC(Cc1c[nH]c2cc(F)ccc12)C(=O)Nc1cnn(C)c1` (stereo not given) as the molecule, how does the INHIBITION read?
A: 11.32%

Q: `COc1cccc(CC(=O)NC(C)c2nc3cccnc3n2C(C)C)c1` (stereo not given) was tested. Which INHIBITION did it give?
A: 74.83%

Q: With `O=C1N(c2cccnc2)CCC12CCCN(Cc1ccoc1)C2` (stereo not given) as the molecule, how does the INHIBITION read?
A: 16.39%

Q: With `O=C(NCC1(Sc2ccccc2)CC1)c1c[nH]nn1` as the molecule, how does the INHIBITION read?
A: 66.4%

Q: Which INHIBITION does the source give for `Cc1nc(CCN)cc(N2CCC(O)(c3ccccc3)C2)n1` (stereo not given) here?
A: 23.18%

Q: `CC1CN(Cc2cccnc2)CCN1c1ccc2nncn2n1` (stereo not given) was tested. Which INHIBITION did it give?
A: -68.26%

Q: With `O=C(c1cccnc1)N1CCCC2(CCN(c3ccsc3)C2=O)C1` (stereo not given) as the molecule, how does the INHIBITION read?
A: 18.37%

Q: For `CNc1ncc(-c2csc(NC(=O)C[C@H]3COCCN3)n2)cn1`, which INHIBITION is on record?
A: 12.21%

Q: With `CN(Cc1ccc([S+](C)[O-])cc1)c1ccc(C(F)(F)F)cn1` (stereo not given) as the molecule, how does the INHIBITION read?
A: 48.21%

Q: With `CS(=O)(=O)CCCNC1(c2ccc(Br)cc2)CCC1` as the molecule, how does the INHIBITION read?
A: 55.36%

Q: Which INHIBITION does the source give for `CCn1cc(CN2CCc3nc(-c4ccccn4)nc(O)c3C2)cn1` here?
A: 57.4%

Q: For `Cn1cc(CN2CCC3(CC2)CN(c2cccnc2)C(=O)CO3)cn1`, which INHIBITION is on record?
A: -56.25%

Q: With `Cc1nnc(CSc2ccccn2)o1` as the molecule, how does the INHIBITION read?
A: -43.6%

Q: How did the INHIBITION turn out when `Cc1nc(C2CCCNC2)cc(N2CCc3nc(N)sc3C2)n1` (stereo not given) was run?
A: 17.41%

Q: Which INHIBITION does the source give for `CC(=O)c1c(F)cccc1NCC(O)c1ccc(F)c(F)c1` (stereo not given) here?
A: 4.26%

Q: Which INHIBITION does the source give for `CCn1nc(C)c2nc(C(C)C)nc(NCCCn3cccn3)c21` here?
A: -25.67%

Q: `COCc1nnc(C(=O)N2CC(N3CCCCC3)C2)o1` was tested. Which INHIBITION did it give?
A: -13.03%

Q: How did the INHIBITION turn out when `Cc1nc(CN2CCCN(Cc3nc4c(F)cccc4[nH]3)CC2)no1` was run?
A: 27.86%

Q: For `CN(C)C(=O)COCC1CN(Cc2ccsc2)Cc2nccn2C1` (stereo not given), which INHIBITION is on record?
A: 15.44%

Q: How did the INHIBITION turn out when `C[C@@H]1CN(C(=O)c2ccc(Br)cc2F)CC(C(N)=O)O1` (stereo not given in full) was run?
A: 57.34%

Q: Which INHIBITION does the source give for `CC(C)c1noc(-c2ccc(NC(=O)NCC(O)C(C)C)cc2)n1` (stereo not given) here?
A: -10.44%

Q: `CCN1CCN(C(=O)c2scnc2C)CC1` was tested. Which INHIBITION did it give?
A: -25.82%

Q: For `O=C(C1CN(c2ncc(F)cn2)CC12CCOCC2)N1CCOCC1` (stereo not given), which INHIBITION is on record?
A: -45.73%

Q: With `COc1c(C(=O)N2CCOC(c3cccs3)C2)c(C)nn1C` (stereo not given) as the molecule, how does the INHIBITION read?
A: -11.34%

Q: `Cc1cc2nc(CO[C@H]3CN(C4CCC4)C[C@H]3F)[nH]c2cc1C` was tested. Which INHIBITION did it give?
A: 46.17%

Q: `O=C(C1CCCN(C2CCOCC2)C1)N1Cc2ccccc2C1` (stereo not given) was tested. Which INHIBITION did it give?
A: -45.79%

Q: For `Cc1cc(C(=O)N2CCC3(CC2)c2nc[nH]c2CCN3CC(C)C)no1`, which INHIBITION is on record?
A: 37.63%

Q: Which INHIBITION does the source give for `CCN1CCc2[nH]cnc2C12CCN(c1ccc(Cl)c(C(=O)O)n1)CC2` here?
A: -3.87%

Q: Which INHIBITION does the source give for `CCNC(=O)NC1CN(Cc2ccncc2Cl)C[C@@H]1OC` (stereo not given in full) here?
A: -0.98%

Q: `COC[C@]1(O)CCN(Cc2cnc(N(C)C)nc2)CC1(C)C` was tested. Which INHIBITION did it give?
A: 10.24%

Q: How did the INHIBITION turn out when `Cc1ccc2c(c1)c(CNC(=O)C1CCN(CC(N)=O)CC1)nn2C` was run?
A: 58.53%

Q: Which INHIBITION does the source give for `O=S(=O)(CC1CC1)c1ncc(CN2CCSCC2)n1CC1CCCO1` (stereo not given) here?
A: 65.76%

Q: With `O=C1N(CC2CC2)CCCC1(O)CN1CCc2[nH]ncc2C1` (stereo not given) as the molecule, how does the INHIBITION read?
A: 61.42%

Q: How did the INHIBITION turn out when `CCc1cc(N(C)Cc2[nH]nc3c2CCC3)nc(N2CCOCC2)n1` was run?
A: 33.9%

Q: With `Cc1nc2sccn2c1C(=O)N1CCc2[nH]cnc2C1` as the molecule, how does the INHIBITION read?
A: -13.03%
